Screens: PubChem, National Center for Advancing Translational Sciences (NCATS)
Most compounds without a hit are left out; they make up all but 19% or so of the library.
TDP1 cell CPT: growth inhibition of DT40 Tdp1-/-;hTDP1 cells with camptothecin (screen for TDP1 inhibitors); 420,000 tested, 12% active; Potency, µM (doses to about 46.2 µM), inactives show at the top dose activity change, negative = growth inhibition, hits mostly inhibitors; AID 686979; chicken DT40 Tdp1-/-;hTDP1 cells + 20 nM CPT, ATP luminescence, 48 h; further: potency means the concentration at half of the fitted maximal effect; nearly all actives have a fitted effect of over 55% in size
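Chicken DT40 Tdp1-/- cells complemented with human TDP1, 400 cells/well, exposed to compounds plus 20 nM camptothecin for at least 48 h at 37 C; viability read as ATP content by CellTiter-Glo luminescence.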
HT1080 IDH1KD tx: toxicity to HT-1080 IDH1 knockdown cells (counter line). 360,000 tested, 2% active. HT-1080 IDH1 knockdown viability, ATP luminescence, 48 h. Potency, µM (doses to about 46.1 µM), inactives show top-dose activity, negative = toxicity, most hits filed as cytotoxic;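 further: potency means the concentration at half of the fitted maximal effect; 0% = DMSO wells and -100% = cell-free medium wells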
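After a 2 h attachment period, IDH1KD HT-1080 cells took pin-transferred compound for 48 h at 37 °C; ATP-based luminescence after 10 min room-temperature reagent incubation reported viability.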
IL-1B inflam inh: inhibitors of inflammasome signaling (IL-1 beta secretion); THP-1 LPS/ATP IL-1B secretion, AlphaLISA, 16 h; active compounds read low; activity change, % at 57.5 µM; 360,000 tested, 4.7% active; in the data active means activity change below about -50%; inconclusive means mostly about -30% to -49%
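THP-1 cells pretreated 1 hr with compounds (up to 57.5 uM final), then stimulated with LPS (250 ng/mL final) plus ATP (1.25 mM final); secreted IL-1B measured by AlphaLISA after 16 hr, decreased signal indicating inhibition.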
HT1080NT lethal: kills 2HG-producing HT-1080-NT fibrosarcoma cells; HT-1080-NT fibrosarcoma viability, CellTiter-Glo ATP luminescence, 48 h; Potency, µM (highest dose often 46.1 µM), inactives show at the top dose activity, negative = less viability, actives largely listed as cytotoxic; 360,000 tested, 1.6% active; AID 686970;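 further: NT is the 2HG producing partner of a matched IDH1 knockdown line; potency means the concentration at half of the fitted maximal effect; 0% = DMSO-treated cells and -100% = media-only wells without cells; nearly all actives have a fitted effect of over 55% in size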
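Viability of the 2HG-overproducing fibrosarcoma line after 48 hours of compound exposure at 37 degrees C was determined by luminescence with CellTiter-Glo, and concentration-effect curves were then fitted and categorized.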
DT40 TDP1 no CPT: qHTS for Inhibitors of human tyrosyl-DNA phosphodiesterase 1 (TDP1): qHTS in cells in absence of CPT. DT40 Tdp1-/- hTDP1 cells, no CPT, ATP luminescence, 48 h. Potency, µM (series often up to 46.2 µM), inactives show at the top dose activity change, negative = growth inhibition, actives largely listed as inhibitors. 420,000 tested, 15% active; further: potency means the concentration at half of the fitted maximal effect; nearly all actives have a fitted effect of over 55% in size
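DT40 Tdp1-/-;hTDP1 cells, no CPT (DMSO vehicle only), 400 cells/well; compounds pin-transferred; ≥48 hr, 37 °C; CellTiter-Glo 30 min RT dark, luminescence read.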
Active calls of the source: *; ? = inconclusive; · = no result shown; ! = a repeat was not active; [ ] = remark or other dose. Unless noted, the call rests on the fitted dose curve; in most records, active means well fitted curve in the direction sought with a large enough effect; inconclusive means small, poorly fitted or top-dose-only effect, or another doubt; inactive means no such curve, though single readings can be large; an effect the other way counts as inactive or inconclusive. Unless noted, on the % scale 0 is the no-effect control and ±100 the full control effect.

SMILES	TDP1 cell CPT	HT1080 IDH1KD tx	IL-1B inflam inh	HT1080NT lethal	DT40 TDP1 no CPT
Cc1noc(C)c1COc1ccccc1C(=O)N1CCN(S(=O)(=O)c2ccccc2C(F)(F)F)CC1	?	-2%	0	0%	?
O=C(CCCCCNc1nc(=S)[nH]c2ccccc12)NCCc1c[nH]c2ccccc12	18µM*	4%	-78*	1%	15µM*
CNc1cncc(-c2cccc(NS(C)(=O)=O)c2)n1	?	10%	-21	9%	?
COc1cccc(NC(=S)N(CCN(C)C)C(C)c2ccco2)c1 (stereo unspecified)	-2%	10%	0	4%	-18%
CC(=O)c1ccc(N2CCN(C(=O)c3cccc(Oc4ccccc4)c3)CC2)cc1	16µM*	-22%	1	-25%	18µM*
COc1ccc(Cl)cc1NC(=O)CN(C)CC(=O)Nc1ccccc1-c1ccccc1	18µM*	?	-3	-8%	23µM*
COc1ccc(CCC(=O)NO)cc1	11µM*	·	·	·	16µM*
COc1ccc(C)cc1N(CC(=O)NCCN1CCOCC1)S(=O)(=O)c1ccccc1	0%	-7%	-4	-4%	-5%
COc1cc(/C=C/c2nc3ccccc3nc2/C=C/c2cc(OC)c(OC)c(OC)c2)cc(OC)c1OC	1.3µM*	·	·	·	4.5µM*
COC(=O)C1=C(C(=O)OC)[C@@H]2N(Cc3ccccc3)c3ccccc3[C@@]23C[C@@H](C(=O)OC)N(C(C)=O)C3=N1	?	7%	26	3%	?
CCCCc1ccc(NC(=O)CC(C)=O)cc1	-1%	16%	1	11%	-9%
Cc1ncc(Cc2ccccc2)c(C2CCN(S(=O)(=O)C[C@]34CC[C@H](CC3=O)C4(C)C)CC2)n1	?	·	·	·	15µM*
Cc1cc(C)c(C)c(S(=O)(=O)Nc2ccccc2N2CCOCC2)c1C	-16%	0%	31	0%	-8%
Cc1ccccc1NC(=O)/C=C/c1cccc(C(F)(F)F)c1	-19%	8%	-57*	-7%	-23%
CC(C)NC(=O)NC(=O)COC(=O)C1(C)CC1(Cl)Cl (stereo unspecified)	1%	1%	8	1%	3%
CN(C)CCN(C(=O)CCc1ccccc1)c1nc2c(F)cc(F)cc2s1	-10%	2%	0	-1%	-20%
CC(=O)c1sc(NC(=O)c2c(-c3ccccc3)c(-c3ccccc3)nn(C)c2=O)nc1C	0.41µM*	·	·	·	0.52µM*
CC(C)(C)c1csc(NC(=O)Cn2c(=O)oc3ccccc32)n1	16µM*	-18%	15	-6%	?
COc1ccccc1NC(=O)Cn1cnc2c(oc3nc4c(cc32)CCCC4)c1=O	?	18%	-24	?	-25%
CCCn1c(=O)c2sccc2n2c(CCCC(=O)N3CCN(c4cccc(C)c4C)CC3)nnc12	21µM*	·	·	·	18µM*
COc1cnc(-c2ccccc2)nc1Sc1ccccc1	0%	-9%	58	-2%	?
CC1OC(CCc2cccc(Cl)c2)Cc2[nH][nH]c(=O)c21 (stereo unspecified)	-39%	-13%	9	-13%	-58%
Nc1cc(C(=O)OCC(=O)N2CCC(Cc3ccccc3)CC2)ccc1Cl	-26%	0%	-1	4%	?
C/C=C/C=N/Nc1nc(-c2ccc([N+](=O)[O-])cc2)cs1	?	-11%	-25	-9%	23µM*
CCOC(=O)C1=NNC(C(=O)c2ccc(Cl)cc2)C1c1ccc(OC)cc1 (stereo unspecified)	?	-13%	5	-21%	18µM*
SMILES	TDP1 cell CPT	HT1080 IDH1KD tx	IL-1B inflam inh	HT1080NT lethal	DT40 TDP1 no CPT
Cc1cc(C(=O)Nc2ccccc2C)on1	-4%	15%	-3	0%	-10%
CCN1C(=O)[C@H]2[C@@H](c3ccc(-c4ccc(C(C)=O)cc4)c(OC)c3)N[C@@](Cc3ccccc3)(C(=O)OC)[C@H]2C1=O	?	-2%	?	-12%	?
CCOC(=O)c1sc2ccccc2c1S(=O)(=O)Nc1ccc(OC)c(Cl)c1	?	·	·	·	-29%
c1ccc(N/N=C(\Cc2nc3ccccc3[nH]2)c2ccccc2)cc1	?	-23%	-68*	-4%	?
CC1=C([N+](=O)[O-])C(c2ccccc2Cl)NC(=O)N1C (stereo unspecified)	29%	8%	-5	14%	1%
Cc1ccc(NC(=O)CCSCCc2ccccn2)cc1	16%	5%	5	27%	-1%
O=C(c1ccc(Cl)c(S(=O)(=O)N2CCCCCC2)c1)N1CCN(c2ccccc2O)CC1	?	-28%	-68*	-23%	?
CN(C)Cc1c(C(=O)N/N=C/c2ccc(OCc3c(F)cccc3Cl)cc2)nnn1-c1nonc1N	?	1%	-2	-11%	13µM*
Cc1ccc(C(=O)CSc2nsc(C)c2C#N)cc1	?	12%	-14	1%	-29%
O=[N+]([O-])c1ccc(N2CCN(CCOc3nonc3-c3ccccc3)CC2)c(Cl)c1	29µM*	-14%	-4	-4%	?
CC(=O)OCC1OC(OC2C[C@]3(C)C(CC(O)C4C([C@](C)(CCC=C(C)C)OC5OC(CO)C(O)C(O)C5O)CC[C@]43C)[C@@]3(C)CCC(O)C(C)(C)C23)C(O[C@@H]2OC(C)C(O)C(O)C2O)C(O)C1O (stereo partly specified)	3%	12%	39	14%	36%
CN(C)c1nc(SCC(=O)Nc2ccc(Cl)c(Cl)c2)nc(N2CCOCC2)n1	-75%	-18%	-9	-12%	23µM*
COc1ccccc1CNN	2.6µM*	-3%	?	-4%	5.8µM*
CCOc1ccc(CN(C)CC(=O)c2c(N)n(Cc3ccccc3)c(=O)n(CC)c2=O)cc1OC	?	-10%	-23	-11%	-40%
COc1ccccc1N1CCN(C(c2cccs2)C(C)NC(=O)c2cccnc2)CC1 (stereo unspecified)	?	-12%	22	-5%	?
CC(=O)N1c2ccc(S(=O)(=O)NCC3CCC(C(=O)Nc4ncccc4C)CC3)cc2CC1C (stereo unspecified)	?	15%	9	1%	-3%
CCOc1ccccc1NC(=O)c1nnn(CC(=O)Nc2ccccc2CC)c1N	1%	·	·	·	-29%
CN(C)c1ccc(/C=C2\CCCCC2=O)cc1	20µM*	16%	-20	10%	?
CN(C)CC(O)CN1C(=O)N(CN2C(=O)N(CC(O)CN(C)C)C(=O)C2(C)C)C(C)(C)C1=O (stereo unspecified)	7%	?	16	14%	3%
